Most compounds without a hit are left out; they make up all but 2% or so of the library.
TDP-43 yeast inh: rescues yeast growth from TDP-43 toxicity | TDP-43 expressing yeast growth rescue, BacTiter-Glo, 24 h | Potency, µM (series often up to 46.1 µM), without a hit: at the highest dose growth rescue (activation), usual class: activators | 410,000 tested, 1.8% active; further: % of control where 0% means no effect; nearly all actives have a fitted effect of over 50% in size
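Yeast cells expressing TDP-43 under galactose induction are exposed to compounds for 24 hr at 30 deg C. BacTiter-Glo luminescence measures growth, so protective compounds score as activators.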
Glioma ERSR ind: induces the endoplasmic reticulum stress response in human glioma cells; 420,000 tested, 0.02% active; Potency, µM, for inactives: top-dose activation, usual class: activators; U87-MG GRP78 promoter luciferase reporter, 16 h; further: series mostly up to about 76 µM; % of control where 0% means no effect; nearly all actives have a fitted effect of over 35% in size
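Stably transfected U87-MG glioma cells carrying a GRP78-based luciferase sensor; 16 h compound incubation. Luminescence end-point read 10 min after Bright-Glo addition at room temperature.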
FUS yeast rescue: FUS proteinopathy suppression in yeast | S. cerevisiae FUS-expressing, growth rescue, OD600, 24 h | Potency, µM (top dose mostly 76.6 µM), most hits filed as activators | 390,000 tested, 0.24% active | AID 1347120;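 further: plate controls were DMSO vehicle for no effect and reference control for full effect; nearly all actives have a fitted effect of over 55% in size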
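S. cerevisiae expressing FUS from galactose induction served as the toxicity model. Growth after 24hr at 30C, read as absorbance at 600 nm, indicates suppression of toxicity; compounds dosed at several concentrations.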
MBNL1-CUG inh: MBNL1-poly(CUG) RNA binding inhibition. 280,000 tested, 0.036% active. TR-FRET MBNL1-His/biotin-(CUG)12 binding, 665/545 ratio. Potency, µM (titrated, usually from 57.5 µM), for the others: top-dose activity change, negative = inhibition, most hits filed as inhibitors. AID 2675; active means well fitted inhibition curve with a large enough effect in the signal ratio, with a control signal flat, not every such curve was filed as active; inconclusive means small, poorly fitted or top-dose-only effect, or effect the other way, or a change in a side signal; inactive means no such curve, though single readings can be large or run the other way; the % refers to the signal ratio; further: on the % scale 0 is the no-effect control and ±100 the full control effect
Target sequence (Q9NR56 whole entry, looked up): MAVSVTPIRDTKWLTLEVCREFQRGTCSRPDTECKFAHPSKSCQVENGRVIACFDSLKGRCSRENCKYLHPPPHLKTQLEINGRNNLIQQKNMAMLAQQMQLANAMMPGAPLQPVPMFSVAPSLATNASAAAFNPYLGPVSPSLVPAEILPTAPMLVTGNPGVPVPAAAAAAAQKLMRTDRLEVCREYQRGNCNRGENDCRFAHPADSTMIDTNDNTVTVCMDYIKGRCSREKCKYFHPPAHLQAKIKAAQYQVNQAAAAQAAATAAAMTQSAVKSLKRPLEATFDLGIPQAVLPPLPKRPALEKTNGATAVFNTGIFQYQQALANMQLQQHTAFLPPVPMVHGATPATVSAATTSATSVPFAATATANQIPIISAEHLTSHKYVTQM
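Inhibition of protein-RNA binding appears as loss of TR-FRET between terbium anti-His antibody on MBNL1-His and streptavidin-XL665 on biotin-(CUG)12. Activity is normalized to buffer-only and uninhibited-complex controls.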
aSyn rescue: rescues yeast growth from alpha-synuclein toxicity; Potency, µM (top dose mostly 46.1 µM), inactives show at the top dose growth rescue (activation), actives largely listed as activators; Yeast expressing alpha-synuclein, growth rescue, BacTiter-Glo, 24 h; 370,000 tested, 0.14% active; further: % of control where 0% means no effect; nearly all actives have a fitted effect of over 65% in size
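Rescue of yeast growth: cells expressing toxic alpha-synuclein, induced in galactose at OD600 0.02, incubated with compound 24 h at 30 C. ATP luminescence quantified growth; inhibitors of toxicity appear as activators.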
Abeta rescue: compounds reversing amyloid beta toxicity in yeast; yeast expressing A-beta42, growth rescue, OD600, 48 h; response scale: 0% DMSO, 100% iron-clioquinol control; Potency, µM (titrated, usually from 46.1 µM), hits mostly activators; 410,000 tested, 0.063% active; AID 1347071; further: nearly all actives have a fitted effect of over 55% in size
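Yeast growth medium received pinned compounds, then yeast cells expressing toxic A-beta were added; plates incubated at 30 C for 48 hr. Growth read as absorbance at 600 nm, normalized to DMSO and equimolar FeCl3 plus clioquinol controls.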
* hit, by the source's call; i = inactive; ? = inconclusive; nt = no result shown; [ ] = another dose, or the depositor's remark. Unless noted, the call rests on the fitted dose curve; in most records, active means well fitted curve in the direction sought with a large enough effect; inconclusive means small, poorly fitted or top-dose-only effect, or another doubt; inactive means no such curve, though single readings can be large; an effect the other way counts as inactive or inconclusive. Potency means the concentration at half of the fitted maximal effect.

SMILES	TDP-43 yeast inh	Glioma ERSR ind	FUS yeast rescue	MBNL1-CUG inh	aSyn rescue	Abeta rescue
CCCCCC[C@@H](CC)CN(C(=O)Oc1ccccc1)c1ccccc1	nt	nt	i	nt	nt	nt
Cc1ccc(C2CCC3(CCC(=O)N3CCO)CC2)cc1 (configuration not stated)	nt	nt	i	nt	nt	nt
CN(CCOC(=O)c1cccs1)C1CN(Cc2cn(Cc3ccccc3Cl)nn2)S(=O)(=O)C1 (configuration not stated)	nt	nt	i	nt	nt	nt
Cc1ccccc1C1C(C#N)=C2NC(=O)c3c(sc4c3CCCCC4)N2C2=C1C(=O)CC(C)(C)C2 (configuration not stated)	nt	nt	nt	10.3%	nt	nt
CCn1nc(C)cc1C(=O)NCC1Cc2cccc(-c3cccnc3)c2O1 (configuration not stated)	nt	-2.0%	nt	nt	nt	nt
CC1Nc2ncnc(N3CCc4ccccc4C3)c2N(Cc2ccc(Cl)cc2)C1=O (configuration not stated)	24.1%	0.2%	i	nt	-1.8%	i
O=C(Nc1ccc(Cl)c(C(F)(F)F)c1)C1Cc2c(-c3ccccc3)ccnc2O1 (configuration not stated)	31.6µM*	-0.7%	i	nt	?	i
CC1C(=O)N(Cc2cn(Cc3ccco3)nn2)CCS(=O)(=O)N1Cc1ccc(-c2ccc(Cl)cc2)cc1 (configuration not stated)	35.5µM*	-3.2%	?	nt	3.0%	i
COc1ccccc1CCNC(=O)C(=O)NCC(c1cccs1)S(=O)(=O)c1ccc(F)cc1 (configuration not stated)	6.0%	-3.6%	i	nt	nt	i
O=C(COc1ccc([N+](=O)[O-])cc1)NNC(=S)NC(=O)c1ccc(Br)cc1	18.0%	8.4%	i	13.8%	?	i
C/C(=N/NS(=O)(=O)c1ccc(Cl)cc1)c1cccc(NC(=O)c2ccc(Cl)cc2Cl)c1	12.6µM*	0.7%	i	-4.7%	5.8%	i
Cc1sc2ccccc2[n+]1CCC[n+]1c(C)sc2ccccc21	nt	-1.9%	nt	nt	nt	nt
CC(C)(C)OC(=O)NCc1ccc(NC(=O)c2nc[nH]c2C(=O)NCCN(CCNC(=O)c2[nH]cnc2C(=O)Nc2ccc(CNC(=O)OC(C)(C)C)cc2)CCNC(=O)c2[nH]cnc2C(=O)Nc2ccc(CNC(=O)OC(C)(C)C)cc2)cc1	19.0%	-2.8%	8.91µM*	nt	-1.2%	i
Cc1nn2c(=O)cc(COC(=O)c3c(F)cccc3Cl)nc2s1	35.5µM*	-1.0%	i	nt	13.3%	i
O=c1c2ccccc2ncn1CCCSc1ccccc1	12.6µM*	-0.9%	i	10.2%	13.2%	i
O=C(CSc1ncnc2sc3c(c12)CCCC3)c1ccccc1	-1.7%	5.8%	i	17.6%	-8.1%	i
CCn1c(-c2ccccc2F)nc2cc(NC(C)=O)cc(C(=O)N(C)Cc3cn(C)nc3C)c21	nt	-4.8%	nt	nt	nt	nt
C=CCn1c(SCC(=O)C(C)(C)C)nnc1-c1ccc(Cl)cc1	nt	nt	i	nt	nt	nt
S=C(NCCSCc1c(Cl)cccc1Cl)Nc1ccccc1	10µM*	1.3%	i	1.1%	4.5%	i
C=CC[C@H](CC(=O)N[C@H](CO)Cc1ccccc1)C(=O)N[C@H](COC(=O)[C@@H](CC=C)CC(=O)OC(C)(C)C)Cc1c[nH]c2ccccc12	-11.2%	-2.1%	17.8µM*	nt	-4.3%	i
COCCNc1nc(-c2ccc(Cl)cc2C)c2sccc2n1	22.4µM*	-1.2%	i	nt	10.3%	i
Cc1ccc(Nc2c3c(nc4nncn24)CCC3)cc1	15.8µM*	nt	i	nt	nt	i
CCN(CC)c1ccc(C(=C2C=CC(=[N+](CC)CC)C=C2)c2ccc(S(=O)(=O)O)cc2S(=O)(=O)[O-])cc1	-61.5%	-14.8%	31.6µM*	nt	-57.2%	i
CCC1(C2CCN(C(=O)c3csc(C(C)=O)c3)CC2)NC(=O)N(CCc2scnc2C)C1=O (configuration not stated)	nt	1.6%	nt	nt	nt	nt
CC(=O)c1cc(-c2ccccc2)n(CC(=O)NCc2ccccc2Cl)c1C	nt	nt	i	nt	nt	nt
SMILES	TDP-43 yeast inh	Glioma ERSR ind	FUS yeast rescue	MBNL1-CUG inh	aSyn rescue	Abeta rescue
COc1cccc(C(=O)Oc2ccc3ccc(O)cc3c2)c1	20µM*	4.0%	i	-1.3%	-1.5%	i
COc1cccc(SCC2(O)CCN(C(=O)c3ccc(Cl)cc3)CC2)c1	22.4µM*	-3.2%	i	-1.0%	-0.4%	?
Cc1cccc(OCC(=O)NCc2ccc3c(c2)CCN3C(=O)c2ccccc2)c1	25.1µM*	-1.5%	?	nt	nt	i
COc1ccc(CSCCNC(=S)Nc2ccccc2)cc1Cl	20µM*	-1.6%	i	-4.1%	3.5%	?
Cc1cccc(-c2nc(CCNC(=O)Cc3ccc(F)cc3)cs2)c1	28.0%	-3.1%	i	nt	nt	i
COc1ccc(NC(=O)/C=C\C(=O)N(c2ccc(C(C)C)cc2)C(C(=O)NCc2ccco2)c2ccc(C)cc2)cc1 (configuration not stated)	20.0%	-2.9%	4.47µM*	nt	nt	i
CCCCc1nc(NCCNC(=O)c2ccccc2)c(C#N)c2c1CSC(C)(C)C2	22.4µM*	0.1%	i	2.0%	-7.3%	i
CC1C=Cc2ccccc2N1C(=O)c1ccccc1 (configuration not stated)	-1.8%	-3.6%	i	-3.9%	5.3%	i
Cc1cc(=O)[nH]c(-n2nc(C)cc2C)n1	?	-1.8%	i	-0.7%	28.2µM*	?
COC(=O)c1cc(CNC(=O)c2cccc3ccccc23)cc(NC(=O)c2ccccc2OC)c1	nt	-1.7%	nt	nt	nt	nt
CCn1c2ccccc2c2cc(C=NNC(=O)c3cc(-c4ccc(OC)cc4)n[nH]3)ccc21	nt	nt	i	nt	nt	nt
O=C(c1ccc(F)cc1)C1CCN(C(=S)Nc2ccc(F)cc2)CC1	22.4µM*	-3.1%	i	0.1%	11.8%	?
Cc1cc(C(=O)N2CCN(c3cccc(Cl)c3)CC2)c2c(C)nn(-c3ccccc3Cl)c2n1	20µM*	-3.4%	?	nt	nt	i
c1ccc(-c2ccccc2-c2nc(-c3ccncc3)no2)cc1	?	-5.7%	i	0.7%	15.6%	i
COC(=O)[C@]12C[C@H](CC(=O)N3CCCC3)C(=O)N(Cc3ccc4c(c3)OCO4)C1=C[C@H](C(C)C)O[C@@H]2C1CC1	nt	nt	i	nt	nt	nt
Cc1ccc(-c2nnc(SCC(=O)Nc3ccc(OCc4ccccc4)cc3)n2-c2ccc(Cl)cc2)cc1	nt	nt	i	nt	nt	nt
Cc1cc(-c2ccc(C)c(S(=O)(=O)NCCc3ccc(S(N)(=O)=O)cc3)c2)on1	8.0%	-4.4%	i	-3.1%	4.5%	i
Cc1c(C(=O)N2CCN(CC(=O)Nc3ccccc3Cl)CC2)oc2ccc(Br)cc12	12.6µM*	-7.0%	i	nt	-5.5%	i
Cc1ccc2c(c1)N(CCCC(=O)NCc1c(F)cccc1F)C(=O)CO2	nt	nt	i	nt	nt	nt
